What was measured:
Assay in all cases: PBM binding z-score (relative to random genomic background probes); higher = stronger binding; sequences stand for … in GC…GCGATTGACAGCGTAGAATGAAGG
[1] = tested on: RARb homodimer (NR concentration 270 nM)
Procedure, shortened: (§1)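 Ligand-free nuclear receptor dimers were bound for 1 h to custom Agilent 4×180K protein-binding microarrays. Detection used antibodies against each partner (one per run). Binding z-scores rest on regression-normalized fluorescence, with random background probes as the reference.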

[2] = tested on: RARg:RXRa (NR concentration 270 nM, RXRa partner concentration 90 nM)
Procedure, shortened: as §1

[3] = tested on: RARg homodimer (NR concentration 270 nM)
Procedure, shortened: as §1

[4] = tested on: RXRa DBDmut IVT, anti-RXR (DBD mutation: RXRa K156A/R161A, NR concentration 90 nM)
Procedure, shortened: as §1

[5] = tested on: RXRa homodimer (NR concentration 180 nM)
Procedure, shortened: as §1

[6] = tested on: THRa:RXRa (NR concentration 90 nM, RXRa partner concentration 90 nM)
Procedure, shortened: as §1

[7] = tested on: THRa homodimer (NR concentration 90 nM)
Procedure, shortened: as §1

[8] = tested on: VDR homodimer (NR concentration 270 nM)
Procedure, shortened: as §1

Sequence | PBM binding z-score [1] | PBM binding z-score [2] | PBM binding z-score [3] | PBM binding z-score [4] | PBM binding z-score [5] | PBM binding z-score [6] | PBM binding z-score [7] | PBM binding z-score [8]
CTCGGAAGGTCGGTTGAGGTGAGTATACGGATAA | 1.62 | 1.28 | 1.86 | 0.318 | 0.83 | 4.59 | 1.32 | 0.205
GCTAGCAGGCCATTTGGGTCACTCTATGACGGGC | 1.56 | 0.776 | 0.994 | -0.157 | 0.463 | 1.4 | 0.526 | 0.578
CTCGAAAGGTCGTGCTCAGGTGAGTATCCCAAAC | 2.88 | 5.08 | 3.47 | 2.02 | 4.66 | 4.05 | 1.22 | 0.742
CGTCAAAGTTCAACTAAGGTGACGTAAAGCACGC | 4.55 | 5.96 | 6.76 | 4.56 | 5.33 | 5.17 | 1.95 | 4.18
TCTCGGAGAACACGAAAGGTCAGAGCTCGACATC | 4.31 | 3.67 | 3.24 | 0.702 | 3.72 | 2.63 | 0.193 | 0.319
TCTTGGAGGACACGAAAGGTCAGAGCTCGACATC | 4.63 | 5.1 | 5.47 | 1.26 | 4.25 | 3.89 | 1.31 | 1.48
GCAACGAGGGCATTCGAGTTGATAGCATGGCGAT | 0.663 | 0.926 | 1.45 | 3.01 | 0.65 | 3.31 | -0.513 | 3.27

Source: the supplement of paper PMC6555819
